In PubChem BioAssay AID488969 (Vanderbilt High Throughput Screening Facility, 2010):
The full ranking holds about 110,000 compounds; the median of “z-score” is about -0.1, and the highest 2% start at about 2. Only a selection was taken, and the highest values are over-represented in it overall. Activity calls are given as the source filed them.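 How the source made its calls: active means z-score in the third read window above 3 or below -3; inactive means the rest.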

What follows are compounds tested against Metabotropic glutamate receptor 8 (Rattus norvegicus) (UniProt P70579) (assay: mGluR8 Gi/Go-coupled signaling modulation – cell-based, rat, thallium flux, HTS, primary screen (AID 488969)). Settings: HEK293 rat mGluR8, GIRK (G protein-gated inwardly rectifying potassium channel) thallium flux, FluoZin2; at 10 µM; stronger effect = higher value; submaximal glutamate (EC20) added with thallium.
Metabotropic glutamate receptor 8 (Rattus norvegicus), sequence (P70579 whole entry, looked up): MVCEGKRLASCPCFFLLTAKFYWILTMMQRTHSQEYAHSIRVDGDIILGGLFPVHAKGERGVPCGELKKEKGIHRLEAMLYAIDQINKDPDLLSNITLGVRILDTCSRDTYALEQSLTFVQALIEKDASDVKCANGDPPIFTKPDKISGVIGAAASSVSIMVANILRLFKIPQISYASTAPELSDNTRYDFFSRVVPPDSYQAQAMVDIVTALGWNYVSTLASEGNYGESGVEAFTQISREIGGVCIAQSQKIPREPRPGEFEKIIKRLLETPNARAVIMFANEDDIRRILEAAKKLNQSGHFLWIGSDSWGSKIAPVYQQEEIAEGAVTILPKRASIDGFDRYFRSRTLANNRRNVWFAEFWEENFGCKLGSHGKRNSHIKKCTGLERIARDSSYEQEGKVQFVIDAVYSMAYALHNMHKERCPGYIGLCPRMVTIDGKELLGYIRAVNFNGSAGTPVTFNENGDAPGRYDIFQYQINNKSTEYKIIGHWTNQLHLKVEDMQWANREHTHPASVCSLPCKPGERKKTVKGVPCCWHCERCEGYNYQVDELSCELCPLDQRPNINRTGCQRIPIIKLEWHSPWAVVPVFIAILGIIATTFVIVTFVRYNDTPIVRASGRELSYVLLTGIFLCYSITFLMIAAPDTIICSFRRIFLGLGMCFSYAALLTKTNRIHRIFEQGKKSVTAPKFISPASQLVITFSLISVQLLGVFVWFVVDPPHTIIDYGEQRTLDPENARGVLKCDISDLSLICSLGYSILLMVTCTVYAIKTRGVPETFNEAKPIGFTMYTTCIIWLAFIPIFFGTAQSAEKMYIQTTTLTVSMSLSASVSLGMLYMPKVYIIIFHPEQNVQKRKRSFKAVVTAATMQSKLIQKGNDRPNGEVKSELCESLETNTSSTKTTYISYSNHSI

Row | SMILES | z-score
1 | CCN(CC)CCn1cnc2c([nH]c3cccc(OC)c32)c1=O | -0.0646
2 | Cc1ccc(-c2noc(CCC(=O)NCCN3CCOCC3)n2)cc1 | -0.472
3 | O=C(c1ccccc1[N+](=O)[O-])N1CCC(Cc2ccccc2)CC1 | -0.0322
4 | CCn1c(O)c(N=NC2=NC(=O)CS2)c2cc(C)ccc21 | 2.24
5 | COc1ncnc2c1sc1nc(-c3ccccc3)c3c(c12)CCCC3 | -0.0945
6 | CC1=NN(c2ccccc2)C(=O)C1N=Nc1ccc(N)cc1 (configuration not stated) | -0.073
7 | CC(C)Cn1cnc2sc3c(c2c1=N)CCCC3 | 3.07 (active)
8 | COc1cccc2sc(Nc3nc(-c4cc5ccccc5oc4=O)cs3)nc12 | 0.111
9 | CCCCN(CCCC)S(=O)(=O)c1ccc2[nH]c(=O)[nH]c2c1 | -0.144
10 | COc1ccc(C(=O)NC(=S)N2CCC(C)CC2)cc1 | 14.2 (active)
11 | CCOC(=O)c1ccc(NC(=S)N2CCN(Cc3ccccc3)CC2)cc1 | -0.2
12 | COc1ccc(-c2noc(CSc3nnc(Cc4ccccc4)n3-c3ccc(Cl)cc3)n2)cc1 | 0.663
13 | CCn1cc(S(=O)(=O)CC(=O)Nc2cc(C)ccc2C)c2ccccc21 | 2.61
14 | COc1ccc(-c2csc(NC(=O)C3CCCCN3S(=O)(=O)c3ccccc3)n2)cc1 (configuration not stated) | 1.82
15 | CCCN1C2=C(C(=O)CCC2)C(c2ccc(F)cc2)C2=C1c1ccccc1C2=O (configuration not stated) | -0.266
16 | CCn1nnc(-c2ccccc2NC(=O)c2cc(OC)c(OC)c(OC)c2)n1 | -1.03
17 | CCOc1ccc(CNc2ncnc(N)n2)cc1 | -0.398
18 | CSc1ccc(/C=N/NC(=O)CN2CCN(Cc3ccccc3)CC2)cc1 | -0.0744
19 | CN(C(=O)c1ccccc1Cl)C1CCCCC1 | 0.549
20 | CCCCCNC1=CC(=O)CC(c2ccccc2)C1 (configuration not stated) | -0.123
21 | Cc1cc(C(=O)N/N=C/c2cccnc2)c(C)o1 | 0.000639
22 | COc1ccc2ncc(S(=O)(=O)c3ccccc3)c(N3CCC4(CC3)OCCO4)c2c1 | -0.776
23 | CCN=c1scc(-c2ccccc2)n1/N=C/c1ccccn1 | -0.0993

Row | SMILES | z-score
24 | CC(C)(C)c1nnc(N/N=C/c2ccccc2)n(N)c1=O | 2.74
25 | CCOC(=O)C1=C(NC(=S)NC(=O)c2ccccc2)c2ccccc2CC1C(C)C (configuration not stated) | 3.46 (active)
26 | CCOC(=O)C1=C(C)N(C)C(=O)NC1c1cc2c(cc1Br)OCO2 (configuration not stated) | 1.61
27 | CS(=O)(=O)c1ccc2nc(NC(=O)Nc3ccc(Cl)c(Cl)c3)sc2c1 | 3.23 (active)
28 | N#CCSc1nc2ccc(N3CCCCC3)cc2c(=O)n1Cc1ccccc1 | 0.65
29 | Cc1cc(C)c(C(=O)CSc2nnc(-c3cccnc3)n2C)c(C)c1 | 0.116
30 | Cc1nn(-c2ccccc2)c(N2CCCC2)c1/C=N/NC(=S)Nc1ccccc1F | 2.42
31 | Cc1sc2nc(SCC(=O)NCc3ccco3)n(C)c(=O)c2c1C | -0.982
32 | CSc1cccc(NC(=O)CN(c2cc(C)ccc2C)S(C)(=O)=O)c1 | 1.11
33 | CCOc1ccc(-c2nc(-c3ccc(OC)c(OC)c3)no2)cc1OCC | 4.75 (active)
34 | O=C(Cn1nc(Cl)nc1Cl)c1cc2ccccc2oc1=O | -0.931
35 | Cc1ccc(Cn2c(=N)n(CC(O)c3ccco3)c3ccccc32)cc1 (configuration not stated) | 1.09
36 | N=c1n(Cc2ccccc2)c2ccccc2n1CC(O)c1ccco1 (configuration not stated) | 0.39
37 | NC(=O)C1CCN(CC(=O)Nc2cccc(C(=O)Nc3cccc(C(F)(F)F)c3)c2)CC1 | -0.137
38 | Cc1ccc2oc(C(=O)Nc3nnc(C)s3)c(C)c2c1 | -0.9
39 | CCCCn1c(Cc2ccccc2)nnc1SCC(=O)N1CCOCC1 | -0.257
40 | COc1ccc(NC(=S)N/N=C2/CCCc3c(C)cc(C)cc32)cc1 | 0.0188
41 | O=c1c(O)c(-c2cccs2)oc2ccc(Cl)cc12 | 14.1 (active)
42 | Cc1csc(NC(=O)CSc2ncc(-c3ccccc3)[nH]2)n1 | 0.148
43 | O=C(NC(=S)Nc1ccccc1N1CCCCC1)c1ccc(-c2cccc([N+](=O)[O-])c2)o1 | 0.681
44 | O=C(Nc1ccc(Cn2cccn2)cc1)c1ccc(COc2ccccc2Br)cc1 | -0.0941
45 | Cc1cc(N2CCN(c3ccccc3Cl)CC2)n2cc(-c3ccccc3)nc2n1 | 0.105
46 | O=C(Nc1ccccc1)Nc1nccs1 | 1.3

Row | SMILES | z-score
47 | O=C(Nc1ccccc1)N1CCN(c2ccc(C(F)(F)F)cn2)CC1 | -0.362
48 | O=C(CC12CC3CC(CC(C3)C1)C2)N1CCCC1 | -0.327
49 | CCCCn1c(-c2csc(C(C)C)c2)n[nH]c1=S | 6.36 (active)
50 | CCc1ccc(S(=O)(=O)Nc2c(C)nn(C)c2C)cc1 | -0.343
51 | O=C(NNc1ccccc1Br)C(=O)n1ccc2ccccc21 | 2.23
52 | CCc1ccc2[nH]c(=O)c(CN(CCN(C)C)C(=O)Nc3ccccc3)cc2c1 | -0.0486
53 | Cc1cc(C)n(-c2nnc(C)n2NC(=O)c2cccc(Cl)c2)n1 | 0.0281
54 | CC(C)(C)C1CCc2c(C(=O)N/N=C/c3cccs3)csc2C1 (configuration not stated) | 3.34 (active)
55 | CCOc1ccc2cc(C(=O)c3ccccc3)c(=O)oc2c1 | -0.201
56 | O=C(C[n+]1cc(-c2ccccc2)n2c1CCC2)N1c2ccccc2Sc2ccccc21 | -0.288
57 | COc1c2occc2cc2ccc(=O)oc12 | -0.548
58 | COc1ccc(N2CCN(C(=O)CN(c3ccccc3)S(=O)(=O)c3ccc(OC)cc3)CC2)cc1 | -0.0102
59 | S=C1NC(c2ccccc2)=NCN1c1ccccc1 | 0.145
60 | Cc1cccc(Oc2cc(NC(=O)c3ccccc3)cc([N+](=O)[O-])c2)c1 | -0.382
61 | CCOc1ccc2c(c1)n(CO)c(=S)n2CO | 0.0706
62 | O=C(N1CCOCC1)N1CCN(C(=O)N2CCOCC2)CC1 | -0.108
63 | O=C1CCc2cc(S(=O)(=O)NC(C(=O)NCc3cccnc3)c3ccccc3)ccc2N1 (configuration not stated) | -0.174
64 | O=C1CC(c2ccco2)Sc2nc3ccccc3n21 (configuration not stated) | 3.22 (active)
65 | CCCn1c(C)cc(=O)c2cc(NC(=O)c3cnccn3)ccc21 | -0.106
66 | Cc1noc(C)c1C(c1ccccc1)S(=O)(=O)c1ccccc1 (configuration not stated) | 0.53
67 | CCOC(=O)C(C)Sc1nnc(Cc2cc(=O)[nH]c(=O)[nH]2)n1-c1ccc(OCC)cc1 (configuration not stated) | 0.465
68 | CC1CCc2nn(CC(=O)NC3CCCC3)cc2C1 (configuration not stated) | -0.653
69 | O=C(NNC(=O)c1cccs1)c1ccc(Br)o1 | -0.207

Row | SMILES | z-score
70 | COC(=O)CSc1ncnc2c1cnn2Cc1ccccc1 | -0.981
71 | Cc1nc2c(-c3ccc(F)cc3)c(C)nn2c(C)c1CCC(=O)N1CCN(c2ccccc2)CC1 | -0.81
72 | O=C(NN=C1c2ccccc2-c2ccccc21)c1ccccn1 | 0.564
73 | O=C(NC(=S)Nc1nc2c(s1)CCCC2)c1ccc(C(=O)c2ccccc2)cc1 | 2.41
74 | Cc1cc(C(=O)N2CCN(CCc3ccccc3)CC2)no1 | 8.2 (active)
75 | O=C(c1cccn(Cc2cccc(Cl)c2)c1=O)N1CCOCC1 | 0.0735
76 | COC(=O)c1ccc(COC(=O)c2ccc(SC)cc2OC)cc1 | -0.178
77 | O=C(Nc1cccnc1)c1cc(-c2ccccc2)on1 | -0.466
78 | COc1cc(/C=N/OCC(=O)Nc2ccc(OC(F)F)cc2)ccc1OCc1ccccc1 | -0.0267
79 | O=C(CSc1nc2c(sc3ccccc32)c(=O)n1Cc1ccccc1)NCC1CCCO1 (configuration not stated) | 0.199
80 | Cc1cc(C)nc(-n2nc(C)c(Oc3ccccc3O)c2C)n1 | -0.176
81 | S=C(NCc1ccco1)Nc1ccc(N2CCOCC2)cc1 | -0.00184
82 | Cc1cc(C(=O)OCC(=O)Nc2ccc(F)cc2)c(C)o1 | 2.45
83 | CCCN(CCC)CCNC(=O)c1cc2c(=O)n(C)c3ccccc3c2n1C | 1.86
84 | CC1=CCC(C(=O)O)C(C(=O)Nc2nc3ccc(S(C)(=O)=O)cc3s2)C1 (configuration not stated) | 0.387
85 | CC(Sc1nc(-c2ccccc2)cc(C(F)(F)F)n1)C(=O)N1CCOCC1 (configuration not stated) | -0.153
86 | COC(=O)c1ccccc1NC(=O)c1cccc(NC(=O)CSCc2ccccc2)c1C | -0.0727
87 | CCOC(=O)Cc1c(C)nc2cc(-c3ccc(C)cc3)[nH]n2c1=O | 0.0804
88 | CCNC(=O)CN(c1ccc(OC)c(OC)c1)S(=O)(=O)c1ccccc1 | -0.11
89 | COCCNc1ncnc2c1cnn2-c1ccc(Cl)cc1 | 0.0016
90 | CCCN1C(=O)/C(=C/c2ccc(C)s2)NC1=S | 13.9 (active)
91 | COC(=O)Cn1c(CN2CCc3ccccc3C2)nc2c1c(=O)n(C)c(=O)n2C | 5.81 (active)
92 | COc1ccc2c(c1)-c1c(sn(-c3ccccc3)c1=S)C(C)(C)N2 | -0.192

Row | SMILES | z-score
93 | Cc1cc(OCc2nc(-c3cccs3)no2)cc(C)c1Cl | 0.00195
94 | CCc1ccc2c(c1)c(N=NC1=NC(=O)CS1)c(O)n2CC | 2.98
95 | O=C(CCCn1c(=S)[nH]c2cc3c(cc2c1=O)OCO3)N1CCN(c2ccc(Cl)cc2)CC1 | -0.36
96 | Cc1ccccc1NC(=O)Nc1ccccc1Br | -0.375
97 | C/C(=N/NC(=O)c1sc(NS(=O)(=O)c2ccccc2)nc1C)c1ccccc1 | 0.345
98 | Cc1nc(NC(C)C(=O)O)c2nc(C)oc2n1 (configuration not stated) | -0.0905
99 | O=C(NC(=S)Nc1cccc(Cl)c1N1CCCCC1)c1ccc2c(c1)OCCO2 | 0.413
100 | Fc1cccc(NC(=S)Nc2ccc(Br)cc2)c1 | 0.843
101 | C/C=C/COC(=O)c1[nH]c2c(c1C)C(=O)CC(c1ccco1)C2 (configuration not stated) | -0.237
102 | Cc1ccc(C)n1-c1ccc(N2CCOCC2)nc1 | -0.064
103 | Cc1ccc(OCC(=O)Nc2ccc(S(=O)(=O)Nc3onc(C)c3C)cc2)cc1 | 0.0571
104 | N#Cc1c(N2CCN(C(=O)c3ccco3)CC2)nc(-c2ccccc2)c2c1CCCC2 | -0.665
105 | Cn1c(=O)c2c(nc(CN3CCc4ccccc4C3)n2Cc2ccccc2)n(C)c1=O | -0.932
106 | CC1CCCCC1NC(=S)NC(=O)c1ccccc1Br (configuration not stated) | 0.799
107 | Cc1ccc(-c2nn(C)c(=O)c3ccccc23)cc1CNS(C)(=O)=O | -0.0971
108 | CC(C)(C)CC(C)(C)NC1=CC(=O)OC12CCCCC2 | -0.189
109 | CN1CCc2c(sc(N)c2C(N)=O)C1 | -0.167
110 | COc1cccc(NC(=O)CCCn2c(=S)[nH]c3ccccc3c2=O)c1 | 3.39 (active)
111 | Clc1cccc(CSc2nnc(-c3ccccn3)n2Cc2ccco2)c1 | 3.12 (active)
112 | Fc1ccccc1NC(=S)N/N=C/c1ccccc1Br | 13.4 (active)
